High-throughput results deposited in PubChem BioAssay by National Center for Advancing Translational Sciences (NCATS).
HT1080-NT tox – kills 2HG-producing HT-1080-NT fibrosarcoma cells; Potency, µM (doses to about 46.1 µM), for inactives: at the highest dose activity, negative = less viability, most hits filed as cytotoxic; HT-1080-NT fibrosarcoma viability, CellTiter-Glo ATP luminescence, 48 h; AID 686970; 1.6% of 360,000 active;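 note: NT is the 2HG producing partner of a matched IDH1 knockdown line; 0% = DMSO-treated cells and -100% = media-only wells without cells; nearly all actives have a fitted effect of over 55% in size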
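Read-out is CellTiter-Glo luminescence after 10 minutes at room temperature, following 48 hours' compound treatment of HT-1080-NT cells (750 cells/well, RPMI, 5% FBS, 37 degrees C).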
HT1080 IDH1KD tx – HT-1080 IDH1 knockdown cell toxicity (counter line); HT-1080 IDH1 knockdown viability, ATP luminescence, 48 h; Potency, µM (doses to about 46.1 µM), for inactives: at the highest dose activity, negative = toxicity, most hits filed as cytotoxic; 2% of 360,000 active;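 note: 0% = DMSO wells and -100% = cell-free medium wells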
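CellTiter-Glo luminescence after 48 h compound exposure at 37 degrees C of IDH1-knockdown HT-1080 cells in 5% FBS RPMI. %Activity scaled between DMSO wells and cell-free media wells, with curves fitted and assigned curve classes.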
SW480 rereplic – induces DNA re-replication in SW480 colon adenocarcinoma cells; SW480 DNA re-replication, Hoechst DNA content imaging, 48 h; Potency, µM (highest dose often 46.1 µM), inactives show top-dose re-replication activation, usual class: activators; 1.8% of 340,000 active; AID 624297; note: % of control where 0% means no effect; nearly all actives have a fitted effect of over 55% in size
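Readout is total intensity of Hoechst-stained nuclei, excited at 405 nm and collected at 500-530 nm. Compound treatment lasted 48 hr at 37 C in 5% CO2 before staining.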
MCF10A rerep – inducers of DNA re-replication in MCF 10A breast cells | Potency, µM (series often up to 46.1 µM), for inactives: at the highest dose activity, positive = re-replication, usual class: activators | MCF 10A DNA re-replication, Hoechst nuclear intensity, 48 h | AID 624296 | 2.9% of 350,000 active; note: % of control where 0% means no effect; nearly all actives have a fitted effect of over 50% in size
KB-V1 cytotox – kills drug-selected multidrug resistant KB-V1 cells; KB-V1 MDR cells viability, CellTiter-Glo, 72 h; Potency, µM (series often up to 46.1 µM), actives largely listed as cytotoxic; 3.4% of 400,000 active; AID 1347076; note: % is set by controls: 0 for no effect and ±100 for the full control effect; nearly all actives have a fitted effect of over 60% in size
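KB-V1 cells (P-gp-expressing MDR subline of KB-3-1) in phenol-red-free DMEM with 10% FBS were exposed to library compounds over a concentration series for 72 h at 37 degrees C. Viability read by CellTiter-Glo luminescence; concentration-effect curves fitted after normalization.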
KB-3-1 tox – KB-3-1 parental cell cytotoxicity; KB-3-1 viability, CellTiter-Glo ATP luminescence, 72 h; Potency, µM (titrated, usually from 46.1 µM), most hits filed as cytotoxic; 1.4% of 400,000 active; note: % is set by controls: 0 for no effect and ±100 for the full control effect; nearly all actives have a fitted effect of over 60% in size
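Multi-concentration cytotoxicity screen in KB-3-1 cells grown in DMEM lacking phenol red with 10% FBS. After 72 h at 37 °C with compound, ATP-dependent luminescence was recorded.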
The depositor's hits bear a star; i = inactive; ? = inconclusive; · = not tested or not shown; ! = not active in a repeat; [ ] = dose if it differs, or a comment. Only some compounds are listed: those with a hit (about 8% of all), similar ones and a draw of the others. Calls come from the whole dose curve; as a rule, active = well fitted curve in the direction sought with a large enough effect; inconclusive = small, poorly fitted or top-dose-only effect, or another doubt; inactive = no such curve, though single readings can be large; an effect the other way counts as inactive or inconclusive. Potency is the fitted concentration of half-maximal effect.

SMILES	HT1080-NT tox	HT1080 IDH1KD tx	SW480 rereplic	MCF10A rerep	KB-V1 cytotox	KB-3-1 tox
Cc1nnsc1-c1onc(C)c1C(=O)O/N=C/c1ccc(Cl)cc1	0.1%	-8.3%	0.8%	15.4%	i	i
OCC[n+]1ccc(/C=C/c2c[nH]c3ccccc23)cc1	-2.2%	-8.7%	22.1%	?	i	?
COc1ccccc1CNC(=O)COC(=O)Cc1cccc(F)c1	-2.3%	3.1%	-6.8%	3.3%	i	i
CCOC(=O)c1cc(-c2ccccc2)nc2nc(N(CC)CC)sc12	?	-19.5%	?	5.17µM*	i	i
Cc1ccc(-c2nc(SCC(=O)NCc3ccco3)c3c(=O)n(C)c(=O)n(C)c3n2)cc1	·	·	·	·	?	i
COc1ccc(CC2(CO)CCN(Cc3ccc4c(c3)CCO4)CC2)cc1	?	20.6µM*	-1.0%	?	?	i
CC(=O)Oc1ccc(-c2ccc(C(=O)OCC(=O)N(C)CC(=O)Nc3ccccc3Cl)cc2)cc1	18.4µM*	?	-1.7%	?	i	i
O=C(NCCc1ccccc1)c1ccc(CS(=O)(=O)Cc2ccccc2F)o1	8.9%	2.4%	-4.5%	3.3%	14.6µM*	i
CCOC(=O)N(C)c1c(CC)nc2c(OCc3ccccc3C)cccn12	4.4%	5.5%	·	·	16.4µM*	?
COc1ccccc1CN(C)C[C@H]1OCc2cnnn2CCCC(=O)N([C@H](C)CO)C[C@@H]1C	2.8%	3.0%	·	·	i	i
CCn1cc(C(=O)O)c(=O)c2cc(F)c(N3CCN(C(=O)Nc4ccccc4)CC3)cc21	1.3%[9.24 µM]	-8.4%	0.1%	13.1%	i	i
CCCCNC(=O)C[C@@H]1C[C@@]2(C(=O)OC)CC(C)(C)CC=C2N(Cc2cccc3ccccc23)C1=O	-27.3%	?	·	·	?	i
COc1ccccc1N1CCN(C(=O)C2CCN(C(=O)c3ccccc3C)CC2)CC1	1.8%	0.0%	-2.2%	13.2%	·	·
Cc1cccc(N2CCN(C(=O)Cc3ccc(-n4c(=O)[nH]c5ccsc5c4=O)cc3)CC2)c1C	9.1%	8.0%	-2.6%	?	14.6µM*	i
CC(C)C[C@H](NC(=O)c1[nH]cnc1C(=O)Nc1ccc(CNC(=O)OC(C)(C)C)cc1)C(=O)OCc1ccccc1	?	-23.9%	9.5%	18.4µM*	?	i
Cc1ccc(CN2C(=O)[C@H]3Cc4c([nH]c5ccccc45)C(C)(C)N3C2=O)cc1	·	·	?	20.6µM*	i	?
Cc1c(C(=O)N2CC(C)OC(C)C2)sc2nc(-c3ccc(F)cc3)cn12 (stereo not given)	18.6%	-3.6%	-3.5%	-7.5%	8.2µM*	?
Cc1cc(O)c(C(c2cccc(Cl)c2)N2CCN(c3ccccc3)CC2)c(=O)n1Cc1ccco1 (stereo not given)	·	·	·	·	i	i
O=C(CN1CCN(S(=O)(=O)c2ccc(Br)cc2)CC1)N/N=C/c1ccc(Cl)c([N+](=O)[O-])c1	?	?	0.9%	16.4µM*	i	i
COc1cc(SC)ccc1C(=O)N1CCN(c2ccccc2OC)CC1	9.2µM*	8.2µM*	?	18.4µM*	16.4µM*	6.51µM*
CC(=O)Nc1nnc(CCS(=O)(=O)c2ccc(C)c(C)c2)s1	-3.7%	10.0%	?	-0.5%	i	i
CCCCN(CCCC)C(=O)CSc1nnc(-c2cc(OC)c(OC)c(OC)c2)o1	7.9%	-12.4%	-0.1%	-3.9%	12.6µM*	?
CCOc1ccc(-c2ncnn2-c2sc3c(c2C#N)CCCCC3)cc1	·	·	·	·	i	i
Cc1cc(C)n2nc(CNC(=O)c3cccc(Cl)c3)nc2n1	·	·	·	·	i	i
CCOC(=O)COc1ccccc1/C=C\[N+](=O)[O-]	8.2µM*	2.91µM*	4.11µM*	?	14.6µM*	9.2µM*
SMILES	HT1080-NT tox	HT1080 IDH1KD tx	SW480 rereplic	MCF10A rerep	KB-V1 cytotox	KB-3-1 tox
CC(C)CCn1cnc2c(NCc3ccccc3)ncnc21	-0.7%	0.9%	-3.1%	0.4%	16.4µM*	i
CCOC(=O)CSC1=C(C#N)C(c2ccc(C)s2)CC(=O)N1 (stereo not given)	0.708µM*	1.78µM*	4.7%	?	1.84µM*	5.17µM*
O=C(Nc1ccc2nc(-c3ccccn3)c(-c3ccccn3)nc2c1)N1CCCC1	·	·	·	·	i	i
Clc1nc(-c2ccccc2)c2ccccc2n1	-2.4%	-3.7%	1.0%	5.5%	?	i
COCCN=C1N[C@@H](c2ccccc2)C(C(=O)OC)=C(C)N1Cc1ccccc1	1.8%	9.4%	1.1%	-3.2%	i	i
NC(=O)c1nsc(C(=O)N(CC(=O)NC2CCCCC2)Cc2ccc3c(c2)OCO3)c1N	·	·	·	·	i	i
O=C(N=Nc1c(O)[nH]c2ccccc12)c1cccc(S(=O)(=O)N2CCCCC2)c1	2.9%	18.3%	-4.4%	0.6%	i	i
COc1cccc(C(=O)Nc2ccc3c(c2)CCCN3C(=O)c2cccs2)c1OC	?	?	-26.1%	17.8%	?	9.2µM*!
O=C(Nc1ccc(Oc2ccccc2)cc1)C1CCCN(c2ncccn2)C1 (stereo not given)	-0.1%	4.3%	3.0%	?	5.8µM*	i
CCN(CC)S(=O)(=O)c1ccc(N2CCCCS2(=O)=O)cc1	·	·	·	·	i	i
COc1cc(NC(=O)Cn2c(=O)cc(C)c3c(C)nn(-c4ccc(C)cc4)c32)cc(OC)c1	·	·	·	·	i	i
Cc1ccc(S(=O)(=O)c2c(N)n(CCN3CCOCC3)c3nc4ccccc4nc23)cc1C	-7.3%	-2.9%	19.7%	?	i	i
CCCC/C=C1/CCC(CN(C)C)C1=O (stereo not given)	5.1%	-26.8%	?	5.8µM*	?	?
O=S1(=O)CC(N2CCN(CC3CC3)CC2)CN1Cc1ccc(F)cc1 (stereo not given)	27.1%	12.9%	·	·	i	i
CCn1c(NCc2cc(Cl)ccc2O)nc2ccccc21	?	?	-7.5%	?	i	i
CCCCn1c2c(c(=N)c3ccccc31)CCC2	?	-14.7%	-11.2%	23.1%	i	?
Clc1ccc(C(c2nnnn2C2CCCC2)N2CCN(Cc3ccncc3)CC2)cc1 (stereo not given)	-10.4%	-14.0%	11.9%	-3.3%	i	i
CC(=O)Nc1cccc(OCc2c(F)cccc2Cl)c1	-9.6%	-14.9%	-18.5%	28.3%	i	i
C#CCOCCOCCOCCNc1nc(N2CCN(C(=O)CCCCCCCCCCNC(=O)Cn3cc(C[C@@H](C)O)nn3)CC2)nc(N2CCN(C(=O)CCCCCCCCCCNC(=O)[C@@H]([C@H](C)CC)n3cc(CCCCCN)nn3)CC2)n1	18.4µM*	23.1µM*	?	?	i	23.1µM*
O=S(=O)(c1cccc(Cl)c1)N1CCC(c2nc3ccccc3[nH]2)CC1	-5.5%	-7.3%	16.9%	8.2%	8.2µM*	i
CCOC(=O)c1cc(NC(=O)Nc2nccs2)c(C)nc1C	14.6%	13.4%	-4.9%	0.5%	?	?
